Inconclusive results are not listed. Where a call stands in place of a potency, no number is given. Active and inactive are the calls of the source. Unless noted, the call rests on the fitted dose curve; in most records, active means well fitted cell-killing curve with a large enough effect in the repeat runs; inconclusive means weak or mixed curves; inactive means flat fitted curve, though single readings scatter.
Experiment: qHTS assay to identify small molecule agonists of the progesterone receptor (PR) signaling pathway - cell viability counter screen (AID 1346799; calls by dose curve; further: nearly all actives have a fitted effect of over 45% in size; further: potency means the concentration at half of the fitted maximal effect)
Conditions: PR-UAS-bla HEK293T viability, CellTiter-Glo luminescence, 16 h; series mostly up to 92.4 µM
Summary of the method: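 Multiplexed viability read: CellTiter-Glo luminescence, 30 min RT, following LiveBLAzer FRET measurement on PR-UAS-bla HEK293T cells exposed to compounds 16 hr.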

Structure (SMILES) | Potency
CCCCCCCCOC(=O)c1ccc(C(=O)OCCCCCCCC)c(C(=O)OCCCCCCCC)c1 | inactive
CC(C)O.CC(C)O.OCCN(CCO)CCO.OCCN(CCO)CCO.[Ti] | inactive
C[N+](C)(C)CCCl | inactive
C=CCN1CC[C@]23c4c5ccc(O)c4O[C@H]2C(=O)CC[C@@]3(O)[C@H]1C5 | inactive
CCOC(=O)C(Cl)C(C)=O (stereo not given) | inactive
CC(Cl)Cl | inactive
C=COC(C)=O | inactive
Clc1cc(Cl)c(Cl)c(Cl)c1 | inactive
C[C@@H]1CC[C@H]2[C@@H](C)C(=O)O[C@@H]3O[C@@]4(C)CC[C@@H]1[C@]32OO4 | inactive
CCBr | inactive
CCOP(O)OCC | inactive
CC(C)(OO)c1ccccc1 | inactive
CC1C(=O)C[C@]2(C(C)C)C[C@H]12 (stereo not given in full) | inactive
CC/C(=N\OC/C=C/Cl)C1=C(O)CC(C2CCOCC2)CC1=O (stereo not given) | inactive
CC(C)(CCl)C(=O)Cl | 48.5 µM (active)
C=CC(=O)OCC(C)O (stereo not given) | inactive

Structure (SMILES) | Potency
CCOS(C)(=O)=O | inactive
Clc1cc(C(Cl)(Cl)Cl)cnc1Cl | inactive
CCCCNP(N)(N)=S | inactive
CC(=O)[C@H]1CC[C@H]2[C@@H]3CC[C@H]4C[C@](C)(O)CC[C@]4(C)[C@H]3CC[C@]12C | inactive
O=C(O)C(F)(F)C(F)(F)C(F)(F)C(F)(F)C(F)(F)C(F)(F)C(F)(F)C(F)(F)C(F)(F)F | inactive
C#CCOC(C(=O)OCCN(C)C)(c1ccccc1)c1ccccc1 | inactive
O=S(=O)(Cl)c1ccccc1 | inactive
Cc1cc(=O)[nH]o1 | inactive
O=C(O)COc1ccc(Cl)cc1 | inactive
CNC(C)Cc1ccccc1OC (stereo not given) | inactive
c1ccc(CN2CCNCC2)cc1 | inactive
CCN(C)N=O | inactive
ClCc1ccccc1 | inactive
O=S1OC[C@@H]2[C@H](CO1)[C@]1(Cl)C(Cl)=C(Cl)[C@@]2(Cl)C1(Cl)Cl (stereo not given in full) | inactive
CCCCCC[N+](=O)[O-] | inactive

Experiment: qHTS assay to identify small molecule antagonists of the TGF-beta/Smad signaling pathway - cell viability counter screen (AID 1346824); further: nearly all actives have a fitted effect of over 50% in size
Conditions: SBE-bla HEK293T viability, CellTiter-Glo luminescence; series mostly up to 76.8 µM
Summary of the method: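 Cytotoxicity counter-screen run in the same wells as the beta-lactamase Smad reporter read: CellTiter-Glo luminescence after 30 min at room temperature. HEK 293T SBE-bla cells had 5 hr compound exposure at 37 C with TGF-beta1 (0.25 ng/mL stock).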

Structure (SMILES) | Potency
CC(C)O.CC(C)O.OCCN(CCO)CCO.OCCN(CCO)CCO.[Ti] | inactive
C[N+](C)(C)CCCl | inactive
C=CCN1CC[C@]23c4c5ccc(O)c4O[C@H]2C(=O)CC[C@@]3(O)[C@H]1C5 | inactive
CCOC(=O)C(Cl)C(C)=O (stereo not given) | inactive
CC(Cl)Cl | inactive
C=COC(C)=O | inactive
COC(=O)c1cncn1C(C)c1ccccc1 (stereo not given) | inactive
Clc1cc(Cl)c(Cl)c(Cl)c1 | inactive
C[C@@H]1CC[C@H]2[C@@H](C)C(=O)O[C@@H]3O[C@@]4(C)CC[C@@H]1[C@]32OO4 | inactive
CCBr | inactive
CCOP(O)OCC | inactive
CC(C)(OO)c1ccccc1 | inactive
CC1C(=O)C[C@]2(C(C)C)C[C@H]12 (stereo not given in full) | inactive
CC/C(=N\OC/C=C/Cl)C1=C(O)CC(C2CCOCC2)CC1=O (stereo not given) | inactive
CC(C)(CCl)C(=O)Cl | inactive
C=CC(=O)OCC(C)O (stereo not given) | inactive
CCOS(C)(=O)=O | inactive

Structure (SMILES) | Potency
C[C@H]1CNCCc2ccc(Cl)cc21 | inactive
CCC(Br)(CC)C(=O)NC(N)=O | inactive
COC(C)(C)CCC[C@H](C)C/C=C/C(C)=C/C(=O)OC(C)C | inactive
Clc1cc(C(Cl)(Cl)Cl)cnc1Cl | inactive
CCCCNP(N)(N)=S | inactive
CC(=O)[C@H]1CC[C@H]2[C@@H]3CC[C@H]4C[C@](C)(O)CC[C@]4(C)[C@H]3CC[C@]12C | inactive
O=C(O)C(F)(F)C(F)(F)C(F)(F)C(F)(F)C(F)(F)C(F)(F)C(F)(F)C(F)(F)C(F)(F)F | inactive
C#CCOC(C(=O)OCCN(C)C)(c1ccccc1)c1ccccc1 | inactive
O=S(=O)(Cl)c1ccccc1 | inactive
Cc1cc(=O)[nH]o1 | inactive
O=C(O)COc1ccc(Cl)cc1 | inactive
CNC(C)Cc1ccccc1OC (stereo not given) | inactive
c1ccc(CN2CCNCC2)cc1 | inactive
CCN(C)N=O | inactive
ClCc1ccccc1 | inactive
O=S1OC[C@@H]2[C@H](CO1)[C@]1(Cl)C(Cl)=C(Cl)[C@@]2(Cl)C1(Cl)Cl (stereo not given in full) | inactive
CCCCCC[N+](=O)[O-] | inactive
